The source made the active and inactive calls. How the source made its calls: active means hit-call score of the fitted dose curve at least 0.9, where 1 is the maximum; inactive means score below 0.9.
Key:
Conditions in all cases: mRNA level, 48 h; actives raise or lower the signal
[1] = read-out: CYP3A5 (gene 1577); test: LTEA_HepaRG_CYP3A5: Life Technologies and Expression Analysis (LTEA) Assay for CYP3A5 using HepaRG (AID 2283493)
Procedure, shortened: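 Differentiated HepaRG cells in serum-free induction medium were dosed 48 h with test chemicals (8-point half-log series, top 100 uM, 0.5% DMSO, duplicate). CYP3A5 mRNA measured by qRT-PCR, normalized to ACTB, GAPDH, POLR2A; bidirectional fit versus DMSO.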

[2] = read-out: Fatty Acid-Binding Protein 1 (FABP1), FABP1 (gene 2168); test: LTEA_HepaRG_FABP1: Life Technologies and Expression Analysis (LTEA) Assay for Fatty Acid-Binding Protein 1 (FABP1) using HepaRG (AID 2283494)
Procedure, shortened: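 Differentiated human HepaRG cells were exposed in duplicate for 48 h in serum-free induction medium to 8-point half-log concentration series topping at 100 uM in 0.5% DMSO. FABP1 mRNA measured by TaqMan qRT-PCR, normalized to ACTB/GAPDH/POLR2A; bidirectional fit versus DMSO.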

[3] = read-out: Cytochrome P450 4A22 (Homo sapiens) (UniProt Q5TCH4); test: LTEA_HepaRG_CYP4A22: Life Technologies and Expression Analysis (LTEA) Assay for Cytochrome P450 4A22 (CYP4A22) using HepaRG (AID 2283495)
Procedure, shortened: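 qRT-PCR of CYP4A22 mRNA (Fluidigm TaqMan, normalized to three housekeeping genes) after 48 h chemical exposure of HepaRG cells; 8-point half-log series, top 100 uM, 0.5% DMSO vehicle. Bidirectional curve fitting vs DMSO baseline.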

[4] = read-out: Cytochrome P450 7A1 (Homo sapiens) (UniProt P22680); test: LTEA_HepaRG_CYP7A1: Life Technologies and Expression Analysis (LTEA) Assay for Cytochrome P450 7A1 (CYP7A1) using HepaRG (AID 2283496)
Procedure, shortened: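 Gene expression endpoint in human HepaRG liver cells treated for 48 h with test chemicals (up to 100 uM, 0.5% DMSO). Values come from bidirectional concentration-response fitting versus DMSO.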

[5] = read-out: Glutathione S-Transferase (GSTA2), GSTA2 (gene 2939); test: LTEA_HepaRG_GSTA2: Life Technologies and Expression Analysis (LTEA) Assay for Glutathione S-Transferase (GSTA2) using HepaRG (AID 2283497)
Procedure, shortened: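 Human HepaRG cells, plated 48 h, then exposed in serum-free induction medium for 48 h to eight half-log concentrations up to 100 uM in 0.5% DMSO, duplicate. GSTA2 mRNA by qRT-PCR, normalized to ACTB/GAPDH/POLR2A; bidirectional fit versus DMSO.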

[6] = read-out: Glutamate-cysteine ligase catalytic (GCLC), GCLC (gene 2729); test: LTEA_HepaRG_GCLC: Life Technologies and Expression Analysis (LTEA) Assay for Glutamate-cysteine ligase catalytic (GCLC) using HepaRG (AID 2283498)
Procedure, shortened: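 Differentiated human HepaRG cells, plated 48 h then switched to serum-free induction medium, were exposed in duplicate for 48 h to 8 half-log concentrations topping at 100 uM in 0.5% DMSO. GCLC mRNA was quantified by qRT-PCR against ACTB, GAPDH and POLR2A.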

[7] = read-out: growth arrest and DNA damage 45 (GADD45G), GADD45G (gene 10912); test: LTEA_HepaRG_GADD45G: Life Technologies and Expression Analysis (LTEA) Assay for growth arrest and DNA damage 45 (GADD45G) using HepaRG (AID 2283499)
Procedure, shortened: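 Differentiated human HepaRG cells in serum-free induction medium were exposed for 48 h to 8 half-log concentrations up to 100 uM in 0.5% DMSO, in duplicate. GADD45G mRNA was measured by TaqMan qRT-PCR, normalised to ACTB, GAPDH and POLR2A, and fitted bidirectionally against DMSO.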

[8] = read-out: Glutamate-cysteine ligase regulatory (GCLM), GCLM (gene 2730); test: LTEA_HepaRG_GCLM: Life Technologies and Expression Analysis (LTEA) Assay for Glutamate-cysteine ligase regulatory (GCLM) using HepaRG (AID 2283500)
Procedure, shortened: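 Differentiated human HepaRG cells exposed 48 h in serum-free induction medium to 8-point half-log concentrations (top 100 uM, 0.5% DMSO), in duplicate. GCLM mRNA quantified by qRT-PCR, normalized to ACTB, GAPDH, POLR2A; bidirectional fitting versus DMSO.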

[9] = read-out: Glutathione S-transferase M3 (GSTM3), GSTM3 (gene 2947); test: LTEA_HepaRG_GSTM3: Life Technologies and Expression Analysis (LTEA) Assay for Glutathione S-transferase M3 (GSTM3) using HepaRG (AID 2283501)
Procedure, shortened: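 Differentiated HepaRG cells in serum-free induction medium were exposed in duplicate for 48 h to 8 half-log concentrations up to 100 uM in 0.5% DMSO. GSTM3 mRNA was measured by TaqMan qRT-PCR, normalized to ACTB/GAPDH/POLR2A, and fitted bidirectionally versus DMSO.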

[10] = read-out: Heat shock 70 kDa protein 1 (HSPA1A), gene 3303; test: LTEA_HepaRG_HSPA1A: Life Technologies and Expression Analysis (LTEA) Assay for Heat shock 70 kDa protein 1 (HSPA1A) using HepaRG (AID 2283502)
Procedure, shortened: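 Differentiated human HepaRG cells in serum-free induction medium were exposed in duplicate for 48 h to eight concentrations (top 100 uM, half-log steps, 0.5% DMSO). HSPA1A mRNA was quantified by qRT-PCR, normalized to ACTB, GAPDH and POLR2A, and fitted bidirectionally against DMSO.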

[11] = read-out: Hypoxia-inducible factor 1-alpha (Homo sapiens) (UniProt Q16665); test: LTEA_HepaRG_HIF1A: Life Technologies and Expression Analysis (LTEA) Assay for Hypoxia-inducible factor 1 (HIF1A) Trancription factor using HepaRG (AID 2283503)
Procedure, shortened: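 HepaRG, 48 h exposure, 8-pt half-log series from 100 uM, 0.5% DMSO vehicle, duplicates. Readout: HIF1A transcript by qRT-PCR (Fluidigm array), housekeeping-normalised. Bidirectional curve fit vs DMSO baseline.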

[12] = read-out: 3-Hydroxy-3-Methylglutaryl-CoA Synthase 2 (HMGCS2), HMGCS2 (gene 3158); test: LTEA_HepaRG_HMGCS2: Life Technologies and Expression Analysis (LTEA) Assay for 3-Hydroxy-3-Methylglutaryl-CoA Synthase 2 (HMGCS2) using HepaRG (AID 2283504)
Procedure, shortened: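 Differentiated human HepaRG cells were exposed in duplicate for 48 h in serum-free induction medium to eight concentrations (top 100 uM, half-log steps, 0.5% DMSO). HMGCS2 mRNA was quantified by TaqMan qRT-PCR, normalised to ACTB, GAPDH and POLR2A, then fitted bidirectionally against DMSO.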

[13] = read-out: HGF (gene 3082); test: LTEA_HepaRG_HGF: Life Technologies and Expression Analysis (LTEA) Assay for Hepatocyte Growth Facto (HGF) using HepaRG (AID 2283505)
Procedure, shortened: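 Differentiated human HepaRG cells in serum-free induction medium were exposed in duplicate for 48 h to eight concentrations (top 100 uM, half-log steps, 0.5% DMSO). HGF mRNA was quantified by qRT-PCR, normalized to ACTB, GAPDH and POLR2A.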

[14] = read-out: Insulin Like Growth Factor 1 (IGF1), IGF1 (gene 3479); test: LTEA_HepaRG_IGF1: Life Technologies and Expression Analysis (LTEA) Assay for Insulin Like Growth Factor 1 (IGF1) using HepaRG (AID 2283506)
Procedure, shortened: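 Differentiated human HepaRG cells were dosed for 48 h in serum-free induction medium with 0.5% DMSO, eight half-log concentrations up to 100 uM, in duplicate. IGF1 mRNA was quantified by qRT-PCR normalized to ACTB, GAPDH, POLR2A; bidirectional fitting versus DMSO.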

[15] = read-out: Intercellular Adhesion Molecule 1 (ICAM1), ICAM1 (gene 3383); test: LTEA_HepaRG_ICAM1: Life Technologies and Expression Analysis (LTEA) Assay for Intercellular Adhesion Molecule 1 (ICAM1) using HepaRG (AID 2283507)
Procedure, shortened: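 Differentiated HepaRG cells in serum-free induction medium were exposed in duplicate for 48 h to eight half-log concentrations up to 100 uM in 0.5% DMSO. Transcript levels were measured by qRT-PCR normalized to ACTB, GAPDH and POLR2A; bidirectional fits relative to DMSO.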

[16] = read-out: Insulin-like growth factor-binding protein 1 (IGFBP1), IGFBP1 (gene 3484); test: LTEA_HepaRG_IGFBP1: Life Technologies and Expression Analysis (LTEA) Assay for Insulin-like growth factor-binding protein 1 (IGFBP1) using HepaRG (AID 2283508)
Procedure, shortened: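 Differentiated human HepaRG cells in serum-free induction medium were exposed in duplicate for 48 h to eight concentrations, top 100 uM with half-log dilutions, in 0.5% DMSO. Transcript levels came from qRT-PCR normalised to ACTB, GAPDH and POLR2A, fitted bidirectionally against DMSO.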

[17] = read-out: Interleukin 6 (IL6), IL6 (gene 3569); test: LTEA_HepaRG_IL6: Life Technologies and Expression Analysis (LTEA) Assay for Interleukin 6 (IL6) using HepaRG (AID 2283509)
Procedure, shortened: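 Differentiated human HepaRG cells, plated 48 h then switched to serum-free induction medium, were exposed in duplicate for 48 h to eight half-log concentrations up to 100 uM in 0.5% DMSO. IL6 mRNA measured by qRT-PCR, normalized to ACTB/GAPDH/POLR2A.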

[18] = read-out: Interleukin 6 Receptor (IL6R), IL6R (gene 3570); test: LTEA_HepaRG_IL6R: Life Technologies and Expression Analysis (LTEA) Assay for Interleukin 6 Receptor (IL6R) using HepaRG (AID 2283510);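 on AC50: TaqMan qRT-PCR signal normalized to ACTB GAPDH and POLR2A housekeeping genes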
Procedure, shortened: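 Differentiated human HepaRG cells, plated 48 h then switched to serum-free induction medium, were dosed in duplicate for 48 h at eight half-log concentrations up to 100 uM in 0.5% DMSO. IL6R mRNA quantified by qRT-PCR, normalized to ACTB/GAPDH/POLR2A; bidirectional fit versus DMSO.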

[19] = read-out: Potassium channel subfamily K member 1 (KCNK1), KCNK1 (gene 3775); test: LTEA_HepaRG_KCNK1: Life Technologies and Expression Analysis (LTEA) Assay for Potassium channel subfamily K member 1 (KCNK1) using HepaRG (AID 2283511)
Procedure, shortened: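 Differentiated human HepaRG cells in serum-free induction medium were exposed in duplicate for 48 h to 8 half-log concentrations up to 100 uM in 0.5% DMSO. KCNK1 mRNA was measured by TaqMan qRT-PCR, normalized to ACTB, GAPDH and POLR2A, and fitted bidirectionally versus DMSO.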

[20] = read-out: Keratin 19 (KRT19), KRT19 (gene 3880); test: LTEA_HepaRG_KRT19: Life Technologies and Expression Analysis (LTEA) Assay for Keratin 19 (KRT19) using HepaRG (AID 2283512)
Procedure, shortened: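 Differentiated human HepaRG cells, plated 48 h, were exposed in duplicate for 48 h in serum-free induction medium to eight half-log concentrations up to 100 uM in 0.5% DMSO. KRT19 mRNA was quantified by qRT-PCR, normalized to ACTB, GAPDH and POLR2A, and fitted bidirectionally versus DMSO.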

Measured: AC50

Hypoxia-inducible factor 1-alpha (Homo sapiens), sequence (Q16665 whole entry, looked up): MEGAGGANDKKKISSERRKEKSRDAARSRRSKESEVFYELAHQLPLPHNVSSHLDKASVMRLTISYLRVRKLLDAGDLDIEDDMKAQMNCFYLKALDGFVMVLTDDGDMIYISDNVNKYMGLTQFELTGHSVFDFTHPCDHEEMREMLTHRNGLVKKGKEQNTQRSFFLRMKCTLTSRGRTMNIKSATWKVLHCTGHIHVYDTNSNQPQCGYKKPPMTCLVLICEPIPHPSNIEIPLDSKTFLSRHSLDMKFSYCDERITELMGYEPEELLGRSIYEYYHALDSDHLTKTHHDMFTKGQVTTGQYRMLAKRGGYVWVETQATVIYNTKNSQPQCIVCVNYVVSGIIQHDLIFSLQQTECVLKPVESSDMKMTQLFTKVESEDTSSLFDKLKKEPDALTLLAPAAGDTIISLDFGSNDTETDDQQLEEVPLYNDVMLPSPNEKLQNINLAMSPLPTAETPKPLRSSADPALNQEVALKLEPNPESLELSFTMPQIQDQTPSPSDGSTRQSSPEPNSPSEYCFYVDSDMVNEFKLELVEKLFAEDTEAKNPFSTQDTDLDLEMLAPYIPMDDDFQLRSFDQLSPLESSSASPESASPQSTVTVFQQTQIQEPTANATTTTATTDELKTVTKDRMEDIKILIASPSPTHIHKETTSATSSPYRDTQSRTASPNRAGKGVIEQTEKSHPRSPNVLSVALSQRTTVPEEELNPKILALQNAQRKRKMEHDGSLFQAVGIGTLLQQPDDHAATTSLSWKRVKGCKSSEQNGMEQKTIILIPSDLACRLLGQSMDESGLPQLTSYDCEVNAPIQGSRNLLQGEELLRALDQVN

COC(=O)CSc1cc(N=c2sc(=O)n3n2CCCC3)c(F)cc1Cl
inactive: all assays above

CSC(=O)c1cccc2nnsc12
inactive: all assays above

Oc1ccc(C(c2ccc(O)cc2)C(Cl)(Cl)Cl)cc1
inactive: [3] | [4] | [8] | [9] | [14] | [19]
active: [1] 70.7 µM | [2] 94.3 µM | [5] 78.2 µM | [6] 77.2 µM | [7] 78.9 µM | [10] 94.5 µM | [11] 79.5 µM | [12] 92.8 µM | [13] 83.7 µM | [15] 79.3 µM | [16] 88.5 µM | [17] 77.1 µM | [18] 87.8 µM | [20] 50 µM

O=C(c1ccc(O)cc1O)c1ccc(O)cc1O
inactive: all assays above

CN(C)C(=O)Nc1ccc(Cl)c(Cl)c1
active: [2] 50 µM | [4] 6.86 µM | [5] 50 µM | [6] 35.8 µM | [8] 50 µM | [16] 34.6 µM | [20] 50 µM
inactive: all other assays above

— PubChem BioAssay (EPA / NIEHS)
